PfHsp90 yeast 2 – growth inhibition of yeast expressing Plasmodium Hsp90. S. cerevisiae expressing PfHsp90, BacTiter-Glo ATP, 48 h; yeast lacking PDR1 and PDR3 efflux regulators. inhibition, % at 9.4 µM. hit rate 0.32% among 310,000. AID 504621;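 active = every replicate shows inhibition above about 80%, whatever the replicate mean, limit read from the data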
Casp6 inh – blocks human caspase-6 cleavage activity. P55212. purified caspase-6, Z-VEID-R110 cleavage fluorescence. inhibition, % at 12.5 µM. hit rate 0.53% among 350,000. AID 686996;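 active = mean inhibition across replicates at least about 35%, with every replicate also reaching that limit, limit read from the data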
SIRT5 block – sirtuin-5 (human) deacylase inhibition | Q9NXA8 | Purified SirT5, succinyl-peptide AMC, trypsin-coupled fluorescence | inhibition, % at 15 µM | hit rate 1.1% among 330,000; in the data active = inhibition above about 15%
NSD2 HMT inh – NSD2 (human) methyltransferase inhibition | O96028 | NSD2 peptide methylation, AlphaScreen, 120 min | inhibition, % at 12.5 µM | hit rate 0.54% among 310,000; in the data active = inhibition above about 50%
Target sequence (O96028 whole entry, looked up): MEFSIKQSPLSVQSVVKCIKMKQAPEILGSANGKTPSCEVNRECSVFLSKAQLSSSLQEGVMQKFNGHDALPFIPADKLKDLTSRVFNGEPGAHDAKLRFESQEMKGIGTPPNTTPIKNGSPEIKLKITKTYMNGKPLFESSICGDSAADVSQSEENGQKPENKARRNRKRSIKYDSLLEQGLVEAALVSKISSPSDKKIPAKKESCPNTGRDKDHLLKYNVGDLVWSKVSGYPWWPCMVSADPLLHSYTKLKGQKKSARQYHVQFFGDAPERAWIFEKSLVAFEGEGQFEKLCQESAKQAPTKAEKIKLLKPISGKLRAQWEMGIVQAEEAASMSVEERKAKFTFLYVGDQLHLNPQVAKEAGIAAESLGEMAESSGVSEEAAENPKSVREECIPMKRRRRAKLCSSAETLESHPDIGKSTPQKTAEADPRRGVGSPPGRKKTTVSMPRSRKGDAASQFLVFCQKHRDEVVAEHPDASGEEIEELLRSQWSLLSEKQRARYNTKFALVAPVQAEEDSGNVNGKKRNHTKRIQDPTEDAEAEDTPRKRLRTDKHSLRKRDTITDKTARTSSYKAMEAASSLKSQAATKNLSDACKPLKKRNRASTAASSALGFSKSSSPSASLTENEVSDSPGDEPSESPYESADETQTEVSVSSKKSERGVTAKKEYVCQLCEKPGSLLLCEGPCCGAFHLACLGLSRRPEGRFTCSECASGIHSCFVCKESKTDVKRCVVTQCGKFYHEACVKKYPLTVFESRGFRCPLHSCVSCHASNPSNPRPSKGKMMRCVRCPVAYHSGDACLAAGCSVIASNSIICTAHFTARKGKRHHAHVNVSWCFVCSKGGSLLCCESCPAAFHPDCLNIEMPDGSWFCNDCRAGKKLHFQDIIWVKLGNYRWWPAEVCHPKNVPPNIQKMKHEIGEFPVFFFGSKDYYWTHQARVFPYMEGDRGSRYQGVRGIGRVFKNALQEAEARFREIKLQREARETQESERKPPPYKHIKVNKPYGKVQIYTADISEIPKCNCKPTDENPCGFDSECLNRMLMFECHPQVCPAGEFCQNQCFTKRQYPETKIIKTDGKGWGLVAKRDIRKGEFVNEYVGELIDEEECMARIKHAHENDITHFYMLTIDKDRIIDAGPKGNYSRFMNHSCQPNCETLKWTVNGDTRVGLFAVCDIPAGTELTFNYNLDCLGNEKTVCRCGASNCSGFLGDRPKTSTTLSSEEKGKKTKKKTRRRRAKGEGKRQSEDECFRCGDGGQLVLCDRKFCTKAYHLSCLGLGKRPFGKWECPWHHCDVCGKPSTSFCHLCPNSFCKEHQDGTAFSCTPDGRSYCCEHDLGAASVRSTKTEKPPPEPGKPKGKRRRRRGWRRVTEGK
ARNT TACC3 PPI – ARNT/TACC3 interaction disruption | Q9Y6A5 | AlphaScreen His-ARNT PAS-B/GST-TACC3 binding, luminescence; TACC3 fragment carries E629A point mutation | inhibition, % at 9.99 µM | hit rate 0.66% among 390,000;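 active = mean inhibition of replicates at least 50% and at least half of replicates each reaching 50%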
ARNT Alpha ctr – interferes with AlphaScreen signal, flagging false ARNT-TACC3 hits. hit rate 50% among 1,200. shares compounds with ARNT TACC3 PPI. AC50, µM (series often up to 68 µM). His-ARNT PASB-GST AlphaScreen artifact counter-screen, luminescence;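 active = every separate test run was called active for a drop in luminescence, with AC50 within twice the top valid dose, actives reach about 71 µM in these data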
A number is an active result; - = inactive; . = no result given; + = active, no number. The list is not random: actives were taken first. Their share in the collection is about 2.1%.

SMILES	PfHsp90 yeast 2	Casp6 inh	SIRT5 block	NSD2 HMT inh	ARNT TACC3 PPI	ARNT Alpha ctr
CCCNC(=O)N[C@H]1CC[C@@H](CC(=O)NC2CCCCC2)O[C@H]1CO	.	-	-	.	-	.
CC(C)NC(=O)N(C)C[C@@H]1Oc2ccc(N(C)C)cc2CC(=O)N([C@@H](C)CO)C[C@H]1C	.	-	-	.	-	.
O=C(CSc1ccc(-c2ccccn2)nn1)NCc1ccccc1	-	-	-	-	102.1	41.1µM
C[C@H]1CN([C@@H](C)CO)C(=O)c2cc(NS(=O)(=O)c3ccc(F)cc3)ccc2O[C@@H]1CN(C)S(=O)(=O)c1ccccc1	.	.	.	.	-	.
CCOc1ccc(NC(=O)CC(NCc2ccccn2)C(=O)O)cc1 (stereo unspecified)	-	-	-	-	64.8	6.14µM
Cc1ccc(-c2ccc3c(c2)O[C@@H](CN(C)Cc2cccnc2)[C@@H](C)CN([C@H](C)CO)S3(=O)=O)cc1	.	-	-	.	-	.
CCn1cc(C(=O)NCc2cccs2)c(=O)c2ccc(C)nc21	-	.	.	.	-	.
CCOC(=O)CC(NC(=O)Cc1ccc(F)cc1)c1ccccc1Cl (stereo unspecified)	-	-	-	-	21.6	-
COC(=O)C(CC#Cc1ccc2c(c1)[C@]1(C(=O)N2)[C@H](c2ccc(O)cc2)N2[C@H](c3ccccc3)[C@H](c3ccccc3)OC(=O)[C@H]2[C@@H]1C(=O)N1CCCCCCC1)C(=O)OC	.	-	-	.	67.9	-
COC(=O)Cc1[nH]n(-c2nc3ccccc3s2)c(=O)c1C(C)=O	-	.	.	-	-	.
O=C(N/N=C/c1cc(Cl)cc(Cl)c1O)c1ccncc1	-	-	-	.	54	34µM
COC(=O)c1sc(N)c(C(=O)OC)c1Cn1ncc(Cl)c(Cl)c1=O	-	-	-	-	51.9	-
COc1cc(Cc2nccc3cc(OC)c(OC)cc23)c(S(=O)(=O)O)cc1OC	-	-	-	-	+	-
O=c1cc(C(F)(F)F)nc(-n2[nH]c3c(c2=O)CCCC3)[nH]1	.	.	.	-	56.2	-
O=C(Nc1ccccc1)N1C[C@@H]2[C@H](c3ccccc31)[C@H](CO)N2Cc1cocn1	.	-	-	.	-	.
NNc1nc(-c2ccccc2)c2ccccc2n1	-	-	-	-	-	.
O=C(Nc1ccc2ccccc2n1)c1cc(-c2ccccc2)on1	.	.	.	.	.	-
CCCC1CCC(c2ccc(C(N)=O)cc2)CC1 (stereo unspecified)	-	.	.	-	-	.
CCC(=O)N[C@@H]1CC[C@H](CCn2cc(C3CC3)nn2)O[C@@H]1CO	.	-	-	.	-	.
O=C(N/N=C/c1ccc(Cl)cc1Cl)c1ccncc1	-	-	-	-	-	.
Cc1ccc(S(=O)(=O)Nc2ccc3c(c2)C(=O)N([C@H](C)CO)C[C@@H](C)[C@@H](CN(C)S(=O)(=O)c2ccc(F)cc2)OCCCC[C@H](C)O3)cc1	.	-	-	.	-	.
CC(=O)N1CCc2[nH]c3ccc(C)cc3c2C1	-	-	-	.	35.9	-
COc1cccc(S(=O)(=O)Nc2ccc3c(c2)OC[C@H](C)NC[C@H](C)[C@@H](OC)CN(C)C3=O)c1	.	-	-	.	.	.
COc1ccc2c3c(n(C)c2c1)[C@@H](CO)N(C(=O)C1CCCCC1)CC31CCN(C(=O)CN(C)C)CC1	.	-	-	.	.	.
C[C@H](CO)N1C[C@H](C)[C@H](CN(C)S(=O)(=O)c2cn(C)cn2)Oc2cc(C3=CCCCC3)ccc2S1(=O)=O	.	-	-	.	-	.
SMILES	PfHsp90 yeast 2	Casp6 inh	SIRT5 block	NSD2 HMT inh	ARNT TACC3 PPI	ARNT Alpha ctr
O=C(Cc1cccs1)N/N=C\c1ccc([N+](=O)[O-])s1	-	-	-	-	-	.
O=C(NC(=S)Nc1ccccc1N1CCCCC1)c1ccco1	-	-	-	-	-	.
NNc1nnc(-c2ccccc2)c(-c2ccccc2)n1	-	.	.	-	52.3	50.5µM
O=S(=O)(NC[C@@H]1CC[C@@H]2[C@@H](CN2Cc2ccccc2C(F)(F)F)O1)c1ccccc1	.	-	-	.	.	.
C[C@@H]1CN([C@H](C)CO)C(=O)c2cc(C3=CCCC3)cnc2O[C@@H]1CN(C)Cc1cccnc1	.	-	-	.	-	.
C[C@@H]1CN([C@H](C)CO)C(=O)CCCn2nncc2CO[C@H]1CN(C)C(=O)c1ccncc1	.	-	-	.	-	.
CCn1c(Cc2ccccc2)nnc1SCC(=O)Nc1ccc(N)cc1	-	.	.	-	57.2	-
CCC(=O)NC(c1ccc(N(C)C)cc1)c1c(O)ccc2ccccc12 (stereo unspecified)	-	-	-	-	38.3	54.2µM
Cc1ccc(/C=C2/SC(=S)N(C3CCCCC3)C2=O)o1	-	-	-	.	-	.
c1ccc(-c2n[nH]c(-c3ccccn3)n2)nc1	-	-	-	-	59.6	7.5µM
CN1/C(=C\C=C2/SC(=S)NC2=O)C(C)(C)c2ccccc21	-	-	-	.	-	.
O=C(O)C1CCCCC1C(=O)NCCCn1ccnc1 (stereo unspecified)	-	-	-	-	67.4	-
CO[C@@H](CN(C)S(=O)(=O)c1ccc(Cl)cc1)[C@@H](C)CN([C@H](C)CO)S(=O)(=O)c1cccc(Cl)c1	.	-	-	.	-	.
O=C(Nc1nnc(SCC(=O)N2CCCC2)s1)C1CC(=O)N(c2ccccc2)C1 (stereo unspecified)	-	-	-	-	-	.
O=C(O)CSc1cc(NS(=O)(=O)c2cccc([N+](=O)[O-])c2)c2ccccc2c1O	-	68.0	-	.	61.4	-
C[C@H](CO)N1C[C@H](C)[C@H](CN(C)Cc2cccnc2)Oc2ncc(/C=C/c3ccccc3)cc2C1=O	.	-	-	.	-	.
Clc1nssc1=Nc1nncs1	-	-	.	.	36	-
O=C(C[C@H]1C=C[C@@H](NC(=O)Nc2ccc3c(c2)OCO3)[C@H](CO)O1)NCc1ccc(Cl)cc1	.	-	-	.	23.6	-
OCCCn1c(C2CCCN2c2nc(-c3ccc(F)cc3)cs2)nc2cc(Cl)c(N3CCCCC3)cc21 (stereo unspecified)	-	-	.	.	-	.
O[C@H]1CN(Cc2cccs2)[C@@H](c2ccccc2)C[C@@H]1n1cc(-c2ccc(F)cc2)nn1	.	-	-	.	.	.
Cc1ccnc2nc(C(=O)Nc3nc(-c4ccccn4)cs3)nn12	-	-	-	-	66.5	13.8µM
CCCN(C)C[C@H]1Oc2ncc(-c3ccccc3F)cc2C(=O)N([C@@H](C)CO)C[C@H]1C	.	-	-	.	.	.
c1ccc(-c2nn[nH]n2)nc1	-	-	-	-	66.9	53.4µM
C[C@@H]1CCCCO[C@H](CN(C)S(=O)(=O)c2ccc(Cl)cc2)[C@@H](C)CN([C@@H](C)CO)C(=O)c2cc(NS(=O)(=O)c3ccc(F)cc3)ccc2O1	.	-	-	.	-	.

Screening results: PubChem, Broad Institute
